Inconclusive results are not listed. Where a call stands in place of a potency, no number is given. Values without a mark were called inactive. Activity calls are given as the source filed them. Calls follow the shape of the dose curve; as a rule, active = well fitted curve in the direction sought with a large enough effect in the repeat runs; inconclusive = weak or mixed curves; inactive = no such curve, though single readings can be large; an effect the other way counts as inactive or inconclusive.
Assays:
[1] = qHTS RealTime-Glo MT Cell Viability Assay in HepG2 cells - 40 hour (AID 1224870); also: nearly all actives have a fitted effect of over 50% in size; also: potency is read from the fitted curve at half-maximal effect
Method in brief: (§1)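 Real-time viability: cells seeded at 600 per well together with NanoLuc and cell-permeant prosubstrate, compounds added after 5 h incubation. Luminescence tracked at 0, 8, 16, 24, 32 and 40 h of exposure.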

[2] = A CellTox Green Cytotoxicity Assay to monitor cytotoxicity in HEK293 cells - 40 hour (AID 1224871); also: nearly all actives have a fitted effect of over 45% in size
Method in brief: (§2)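 Cytotoxicity was tracked continuously in HEK293 cells by a DNA-binding dye excluded from viable cells. Compounds were transferred in DMSO 5 h after seeding; fluorescence was recorded at intervals up to 40 h.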

[3] = qHTS RealTime-Glo MT Cell Viability Assay in HEK293 cells - 16 hour (AID 1224872); also: nearly all actives have a fitted effect of over 50% in size; also: potency is read from the fitted curve at half-maximal effect
Method in brief: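 HEK293 cells seeded with NanoLuc/prosubstrate reagent, rested 5 h at 37 C, then dosed and kept at 37 C up to 40 h. Nonlytic real-time luminescence from viable cells read at 0, 8, 16, 24, 32 and 40 h.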

[4] = qHTS RealTime-Glo MT Cell Viability Assay in HepG2 cells - 8 hour (AID 1224873); also: nearly all actives have a fitted effect of over 55% in size
Method in brief: as §1

[5] = qHTS RealTime-Glo MT Cell Viability Assay in HEK293 cells - 40 hour (AID 1224874); conditions: RealTime-Glo luminescence; max response: stronger effect = lower value; also: nearly all actives have a fitted effect of over 50% in size; also: potency is read from the fitted curve at half-maximal effect
Method in brief: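 Nonlytic bioluminescent viability monitoring. HEK293 at 600 cells/well with reagent; 5 h settle; compound transfer by pintool; plates held at 37 C and read at set time points.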

[6] = A CellTox Green Cytotoxicity Assay to monitor cytotoxicity in HEK293 cells - 24 hour (AID 1224875); also: series mostly up to about 77 µM; nearly all actives have a fitted effect of over 45% in size
Method in brief: as §2

[7] = A CellTox Green Cytotoxicity Assay to monitor cytotoxicity in HepG2 cells - 16 hour (AID 1224876); also: nearly all actives have a fitted effect of over 45% in size
Method in brief: (§3)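 Real-time, homogeneous cytotoxicity readout: dead-cell DNA staining by CellTox Green in HepG2 monolayers, fluorescence measured at timed intervals up to 40 h of continuous compound exposure.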

[8] = qHTS RealTime-Glo MT Cell Viability Assay in HepG2 cells - 32 hour (AID 1224877); also: nearly all actives have a fitted effect of over 55% in size; also: potency is read from the fitted curve at half-maximal effect
Method in brief: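 HepG2 cells (600/well) were dispensed with RealTime-Glo reagents, incubated 5 h at 37 °C, then treated with compounds in DMSO for up to 40 h. Nonlytic NanoLuc luminescence reflecting viable cells was read at each stated time point.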

[9] = A CellTox Green Cytotoxicity Assay to monitor cytotoxicity in HepG2 cells - 24 hour (AID 1224878); also: nearly all actives have a fitted effect of over 45% in size
Method in brief: as §3

[10] = A CellTox Green Cytotoxicity Assay to monitor cytotoxicity in HepG2 cells - 40 hour (AID 1224879); also: nearly all actives have a fitted effect of over 40% in size
Method in brief: as §3

| SMILES | Potency [1] | Potency [2] | Potency [3] | Potency [4] | max response [5] | Potency [6] | Potency [7] | Potency [8] | Potency [9] | Potency [10] | Potency [5] |
| --- | --- | --- | --- | --- | --- | --- | --- | --- | --- | --- | --- |
| N#CCCN(CCO)CCO | inactive | inactive | inactive | inactive | 0.524% | inactive | inactive | inactive | inactive | inactive | – |
| CCOC(C)=O | inactive | inactive | inactive | inactive | 0.693% | inactive | inactive | inactive | inactive | inactive | – |
| CCOc1ccccc1O[C@H](c1ccccc1)[C@H]1CNCCO1 | inactive | inactive | inactive | inactive | 1.67% | inactive | inactive | inactive | inactive | – | – |
| NC(=O)c1ccncc1 | inactive | inactive | inactive | inactive | 6.51% | inactive | inactive | inactive | inactive | inactive | – |
| O=C1c2ccccc2C(=O)c2c(O)c(O)cc(O)c21 | inactive | inactive | inactive | inactive | 9.06% | inactive | inactive | inactive | inactive | inactive | – |
| Cc1ccc(C(C)(C)O)cc1 | inactive | inactive | inactive | inactive | -0.324% | inactive | inactive | inactive | inactive | inactive | – |
| CC/C=C1/OC(=O)c2ccccc21 | inactive | inactive | inactive | inactive | -7.38% | inactive | inactive | inactive | inactive | inactive | – |
| CC[C@]1(O)C[C@H]2CN(CCc3c([nH]c4ccccc34)[C@@](C(=O)OC)(c3cc4c(cc3OC)N(C=O)[C@H]3[C@@](O)(C(=O)OC)[C@H](OC(C)=O)[C@]5(CC)C=CCN6CC[C@]43[C@@H]65)C2)C1 | inactive | inactive | inactive | inactive | – | inactive | inactive | inactive | inactive | – | 0.0012 µM (active) |
| Cc1ccc(Cl)c(Nc2ccccc2C(=O)O)c1Cl | inactive | inactive | inactive | inactive | -3% | inactive | inactive | inactive | inactive | inactive | – |
| CCCCCCNC(=O)n1cc(F)c(=O)[nH]c1=O | inactive | inactive | inactive | inactive | -6.08% | inactive | inactive | inactive | inactive | inactive | – |
| CCCCCCCCCI | 25 µM (active) | inactive | inactive | inactive | -1.11% | inactive | inactive | 35.3 µM (active) | inactive | inactive | – |
| CCC1NC(=O)c2cc(S(N)(=O)=O)c(Cl)cc2N1 (configuration not stated) | inactive | inactive | inactive | inactive | 6.45% | inactive | inactive | inactive | inactive | inactive | – |
| CCCCCCCCN | inactive | inactive | inactive | inactive | -0.288% | inactive | inactive | inactive | inactive | inactive | – |
| CC(=O)Oc1ccc([N+](=O)[O-])cc1CCl | inactive | inactive | 6.16 µM (active) | inactive | – | inactive | inactive | inactive | inactive | inactive | 3.47 µM (active) |
| CCCCCC[C@@H](O)C/C=C\CCCCCCCC(=O)O | inactive | inactive | inactive | inactive | 13.2% | inactive | inactive | inactive | inactive | inactive | – |
| CCCCCCCC/C=C\CCCCCCCCO | inactive | inactive | inactive | inactive | 15% | inactive | inactive | inactive | inactive | inactive | – |
| CC(=O)c1cc2ccccc2s1 | inactive | inactive | inactive | inactive | 2.63% | inactive | inactive | inactive | inactive | inactive | – |
| O=C1c2ccccc2C(=O)C1(O)O | inactive | inactive | inactive | inactive | -22.4% | inactive | inactive | inactive | inactive | – | – |
| O=C(O)CCc1nc(-c2ccccc2)c(-c2ccccc2)o1 | inactive | inactive | inactive | inactive | 0.935% | inactive | inactive | inactive | inactive | inactive | – |
| CO/N=C(/C(=O)N[C@@H]1C(=O)N2C(C(=O)O)=C(COC(N)=O)CS[C@H]12)c1ccco1 | inactive | inactive | inactive | inactive | 10.8% | inactive | inactive | inactive | inactive | inactive | – |
| C[C@H]1c2cccc(O)c2C(O)=C2C(=O)[C@]3(O)C(O)=C(C(N)=O)C(=O)[C@@H](N(C)C)[C@@H]3[C@@H](O)[C@@H]21 | inactive | inactive | inactive | inactive | 0.751% | inactive | inactive | inactive | inactive | inactive | – |
| CC(=O)OCC[N+](C)(C)C | inactive | inactive | inactive | inactive | 1.87% | inactive | inactive | inactive | inactive | inactive | – |

| SMILES | Potency [1] | Potency [2] | Potency [3] | Potency [4] | max response [5] | Potency [6] | Potency [7] | Potency [8] | Potency [9] | Potency [10] | Potency [5] |
| --- | --- | --- | --- | --- | --- | --- | --- | --- | --- | --- | --- |
| CCCCCCCCOc1ccc(C(=O)O)cc1 | inactive | inactive | inactive | inactive | -8.38% | inactive | inactive | inactive | inactive | inactive | – |
| c1ccc2sc(SN(C3CCCCC3)C3CCCCC3)nc2c1 | inactive | inactive | inactive | inactive | 3.85% | inactive | inactive | inactive | inactive | inactive | – |
| CCOC(=O)[C@H](CCc1ccccc1)N[C@@H](C)C(=O)N(CC(=O)O)C1Cc2ccccc2C1 | inactive | inactive | inactive | inactive | 5.01% | inactive | inactive | inactive | inactive | inactive | – |
| C1COC1 | inactive | inactive | inactive | inactive | 6.53% | inactive | inactive | inactive | inactive | inactive | – |
| CCC1(CO)COCOC1 | inactive | inactive | inactive | inactive | -7.69% | inactive | inactive | inactive | inactive | inactive | – |
| CC[N+](CC)(CCNC(=O)C(=O)NCC[N+](CC)(CC)Cc1ccccc1Cl)Cc1ccccc1Cl | inactive | inactive | inactive | inactive | 0.73% | inactive | inactive | inactive | inactive | inactive | – |
| CCCCCC[C@@H](O)C/C=C\CCCCCCCC(=O)OCC(O)CO (some centres not stated) | inactive | inactive | inactive | inactive | 10.7% | inactive | inactive | inactive | inactive | inactive | – |
| Cc1ccc(CO)cc1 | inactive | inactive | inactive | inactive | 18.5% | inactive | inactive | inactive | inactive | inactive | – |
| CCOc1cccc(-n2cc(C(=O)N3CCN(c4cc(C(=O)O)c5ccccc5c4)CC3)nc2-c2ccc(C)cc2)c1 | inactive | inactive | inactive | inactive | 7.68% | inactive | inactive | inactive | inactive | inactive | – |
| N#[N+]c1ccc2c(S(=O)(=O)[O-])cccc2c1O | inactive | inactive | inactive | inactive | -19.6% | inactive | inactive | inactive | inactive | inactive | – |
| CN1C(=O)OC(C)(C)C1=O | inactive | inactive | inactive | inactive | 0.839% | inactive | inactive | inactive | inactive | inactive | – |
| O=C(CCc1ccc(O)cc1)c1c(O)cc(O)cc1O | inactive | inactive | 25.1 µM (active) | inactive | – | inactive | inactive | inactive | inactive | inactive | 39.8 µM (active) |
| CC1(C)O[C@@H]2C[C@H]3[C@@H]4C[C@H](F)C5=CC(=O)C=C[C@]5(C)[C@H]4[C@@H](O)C[C@]3(C)[C@]2(C(=O)CO)O1 | inactive | inactive | inactive | inactive | -1.56% | inactive | inactive | inactive | inactive | inactive | – |
| CCCCN(CCCC)C(C(N)=O)c1ccc(OC)cc1 (configuration not stated) | inactive | inactive | inactive | inactive | -24.8% | inactive | inactive | inactive | inactive | inactive | – |
| CCC(=O)OC | inactive | inactive | inactive | inactive | 4.28% | inactive | inactive | inactive | inactive | inactive | – |
| FC(F)(F)c1ccccc1Cl | inactive | inactive | inactive | inactive | -1.41% | inactive | inactive | inactive | inactive | inactive | – |
| C/C=C/C=C/C=O | inactive | inactive | inactive | inactive | 10.8% | inactive | inactive | inactive | inactive | inactive | – |
| CCOC(=O)OC(C)OC(=O)[C@@H]1N2C(=O)[C@@H](NC(=O)[C@H](N)c3ccccc3)[C@H]2SC1(C)C (some centres not stated) | inactive | inactive | inactive | inactive | -0.757% | inactive | inactive | inactive | inactive | inactive | – |
| COC(=O)CS | inactive | inactive | inactive | inactive | 0.933% | inactive | inactive | inactive | inactive | inactive | – |
| O=C(O)CCC(=O)C(=O)O | inactive | inactive | inactive | inactive | 0.138% | inactive | inactive | inactive | inactive | inactive | – |
| Cc1cscn1 | inactive | inactive | inactive | inactive | 11.3% | inactive | inactive | inactive | inactive | inactive | – |
| CC1CC(OC(=O)C(O)c2ccccc2)CC(C)(C)N1C (configuration not stated) | inactive | inactive | inactive | inactive | 0.136% | inactive | inactive | inactive | inactive | inactive | – |
